From PubChem
Compounds with a hit are over-represented: about 19% of the library has one in this group of screens.
KB-3-1 tox = kills parental KB-3-1 adenocarcinoma cells | KB-3-1 viability, CellTiter-Glo ATP luminescence, 72 h | Potency, µM (top dose mostly 46.1 µM), usual class: cytotoxic | actives 1.4% (n = 400,000) | AID 1347075; also: nearly all actives have a fitted effect of over 60% in size
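Multi-concentration cytotoxicity screen in KB-3-1 cells grown in DMEM lacking phenol red with 10% FBS. After 72 h at 37 °C with compound, ATP-dependent luminescence was recorded.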
HT1080NT lethal = kills 2HG-producing HT-1080-NT fibrosarcoma cells. HT-1080-NT fibrosarcoma viability, CellTiter-Glo ATP luminescence, 48 h. Potency, µM (titrated, usually from 46.1 µM), inactives show at the highest dose activity, negative = less viability, usual class: cytotoxic. actives 1.6% (n = 360,000);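 also: NT is the 2HG producing partner of a matched IDH1 knockdown line; 0% = DMSO-treated cells and -100% = media-only wells without cells; nearly all actives have a fitted effect of over 55% in size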
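750 cells/well, RPMI + 5% FBS; 2 h settle, compound pin-transfer, 48 h at 37 degrees C. CellTiter-Glo 10 min RT, luminescence. Normalized to DMSO and media-only wells.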
DT40 TDP1 no CPT = qHTS for Inhibitors of human tyrosyl-DNA phosphodiesterase 1 (TDP1): qHTS in cells in absence of CPT; Potency, µM (doses to about 46.2 µM), without a hit: at the highest dose activity change, negative = growth inhibition, usual class: inhibitors; DT40 Tdp1-/- hTDP1 cells, no CPT, ATP luminescence, 48 h; actives 15% (n = 420,000); also: nearly all actives have a fitted effect of over 55% in size
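Compound effects on proliferation are scored in DT40 Tdp1-/-;hTDP1 cells in the absence of CPT. ATP levels (CellTiter-Glo luminescence) are recorded after a ≥48 hr, 37 °C incubation.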
HT1080 IDH1KD tx = HT-1080 IDH1 knockdown cell toxicity (counter line). actives 2% (n = 360,000). Potency, µM (titrated, usually from 46.1 µM), for inactives: at the top dose activity, negative = toxicity, hits mostly cytotoxic. HT-1080 IDH1 knockdown viability, ATP luminescence, 48 h;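 also: 0% = DMSO wells and -100% = cell-free medium wells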
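After a 2 h attachment period, IDH1KD HT-1080 cells took pin-transferred compound for 48 h at 37 °C; ATP-based luminescence after 10 min room-temperature reagent incubation reported viability.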
KB-V1 MDR tox = KB-V1 MDR subline cytotoxicity; KB-V1 MDR cells viability, CellTiter-Glo, 72 h; Potency, µM (highest dose often 46.1 µM), hits mostly cytotoxic; actives 3.4% (n = 400,000); AID 1347076; also: nearly all actives have a fitted effect of over 60% in size
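Drug-selected KB-V1 cells, grown in DMEM lacking phenol red with 10% FBS, receive compound titrations; after three days at 37 degrees C, surviving cell ATP is quantified by CellTiter-Glo luminescence and responses normalized and curve-fitted.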
DT40 TDP1 CPT = DT40-hTDP1 cell growth loss with CPT. actives 12% (n = 420,000). chicken DT40 Tdp1-/-;hTDP1 cells + 20 nM CPT, ATP luminescence, 48 h. Potency, µM (series often up to 46.2 µM), inactives show at the top dose activity change, negative = growth inhibition, hits mostly inhibitors. AID 686979; also: nearly all actives have a fitted effect of over 55% in size
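Chicken DT40 Tdp1-/- cells stably complemented with human TDP1 were seeded at 400 cells/well in medium containing 20 nM camptothecin, exposed to pin-transferred compounds, and grown at 37 °C for at least 48 hr. Viability was read as ATP luminescence.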
* marks the source's active call; other numbers are inactive results; i = inactive; ? = inconclusive; nt = no result shown; [ ] = dose if it differs, or a comment. Calls follow the shape of the dose curve; as a rule, active = well fitted curve in the direction sought with a large enough effect; inconclusive = small, poorly fitted or top-dose-only effect, or another doubt; inactive = no such curve, though single readings can be large; an effect the other way counts as inactive or inconclusive. Unless noted, % is scaled to controls: 0 for no effect and ±100 for the full control effect; potency is read from the fitted curve at half-maximal effect.

SMILES	KB-3-1 tox	HT1080NT lethal	DT40 TDP1 no CPT	HT1080 IDH1KD tx	KB-V1 MDR tox	DT40 TDP1 CPT
O=C(O)c1ccc(CS(=O)(=O)c2cccc(C(F)(F)F)c2)o1	i	12%	3%	6%	i	-15%
Cc1ccc(C(c2nnnn2Cc2ccccc2)N2CCN(Cc3ccccc3)CC2)cc1 (stereo not given)	?	-23%	16µM*	?	i	?
O=C1N(Cc2ccccc2)c2ccccc2C1(O)c1c[nH]c2ccccc12 (stereo not given)	i	nt	-30%	nt	i	-17%
C=CCN1C2CCCC1CC(NC(=O)Nc1cc(C)cc(C)c1)C2 (stereo not given)	i	-7%	?	0%	i	?
CCN1C(=NCC(C)C)N[C@@H](c2cccc(F)c2)C(C(=O)OC)=C1C	i	0%	-16%	-3%	i	-24%
Cc1cc(C)c(S(=O)(=O)N2CCN=C2c2ccccc2)c(C)c1	i	-3%	16µM*	1%	i	?
COCCCNc1ncnc2c1cnn2-c1ccc(F)cc1	nt	nt	5.8µM*	nt	nt	5.2µM*
CCOC(=O)C1CCCN(C(=O)c2cccc(NC(=O)c3nsc4ccccc34)c2)C1 (stereo not given)	i	nt	21µM*	nt	i	21µM*
CCN(CC)CCCN(Cc1cc2cc3c(cc2[nH]c1=O)OCO3)C(=S)Nc1ccccc1OC	i	-15%	-15%	-10%	?	18µM*
COc1ccc(C2=NS(=O)(=O)N(C)C(C(=O)Nc3ccc4c(c3)OCO4)=C2)cc1	i	-6%	8.2µM*	-12%	i	16µM*
COc1ccc(-c2nc3ccccc3o2)cc1NC(=O)COc1ccc(C)cc1	i	nt	-18%	nt	i	?
O=C(COC(=O)c1cc2c(s1)CCC2)Nc1ccc(F)cc1	i	-6%	15µM*	-4%	i	?
Fc1ccccc1-c1nnc2n1N=C(c1ccc(OC(F)F)c(OCC3CC3)c1)CS2	i	nt	nt	nt	i	nt
COc1cccc(-c2sc3ccccc3c2-c2ccc(OCCN3CCCCC3)cc2)c1	?	-8%	18µM*	-15%	?	?
CC(C)(c1ccccc1)c1ccc(OCc2ccc(C(=O)O)o2)cc1	i	-3%	-9%	0%	i	-13%
COc1ccc(Nc2ncnc3c2c(-c2ccccc2)cn3-c2ccc(C)c(Cl)c2)cc1OC	nt	nt	-12%	nt	nt	-2%
COc1ccc(CCC(=O)NCc2ccc3c(c2)CCN3C(=O)c2cccc(C)c2)cc1	?	nt	4.6µM*	nt	i	5.8µM*
CCCCCC/C=C/c1ccc(OC)c([C@H]2[C@H]3C=CC[C@@H](C)[C@@H]3C(=O)N2Cc2ccccc2)c1	?	8%	?	9%	i	-29%
Cn1c(-c2cc(Cl)ccc2O)nc2c1c(=O)[nH]c(=O)n2Cc1ccccc1	i	-8%	13µM*	?	i	18µM*
Cc1cc(N2C(=O)C(O)=C(C(=O)c3cc4ccccc4o3)C2c2cccs2)no1 (stereo not given)	i	-18%	?	?	i	-16%
CCOC(=O)C1=C(CSc2nc(-c3ccccc3)ccc2C#N)OC(N)=C(C#N)C1c1ccccc1 (stereo not given)	i	10%	2.9µM*	7%	i	3.7µM*
COc1ccc(S(=O)(=O)NNC(=O)C2Cc3c(ccc4ccccc34)O2)cc1 (stereo not given)	?	-11%	21µM*	-19%	i	16µM*
COc1cc(CCC(=O)OCC(=O)Nc2ccc3c(c2)OCO3)cc(OC)c1OC	i	1%	15%	8%	i	4%
COc1ccc(NC(=O)Cn2c(=O)n(Cc3ccco3)c(=O)c3sc4ccccc4c32)cc1Cl	i	nt	-24%	nt	i	-3%
Cc1ccc(C)c(N2CCN(C(C(=O)NC3CCCC3)c3ccco3)CC2)c1 (stereo not given)	?	?	12µM*	?	?	?
SMILES	KB-3-1 tox	HT1080NT lethal	DT40 TDP1 no CPT	HT1080 IDH1KD tx	KB-V1 MDR tox	DT40 TDP1 CPT
O=C(CSc1nnc2scc(-c3ccccc3)n12)N1CCN(Cc2ccccc2)CC1	i	-1%	?	-7%	5.8µM*	-28%
CN(C)CCCN(Cc1cc2cc3c(cc2[nH]c1=O)OCO3)C(=S)Nc1ccccc1	?	-6%	-4%	-4%	i	0%
CCOC(=O)c1cc(S(=O)(=O)N2CCN(c3cccc(OC)c3)CC2)[nH]n1	i	nt	?	nt	i	?
CC(=O)c1ccc(N2CCN(C(=O)c3ccc(S(=O)(=O)NCc4ccco4)cc3)CC2)cc1	i	-25%	16µM*	1%	i	21µM*
COc1ccc(CN2CCOc3ccc(C(O)c4cccnc4)cc3C2)cc1O (stereo not given)	nt	nt	-19%	nt	nt	4%[9.04 µM]
COc1ccc(N(CC(=O)N2CCN(c3ccccc3F)CC2)S(=O)(=O)c2ccc(C)cc2)cc1	nt	4%	?	16%	nt	?
CCc1nc(SCC(=O)O)c(C#N)cc1C	i	13%	3%	11%	i	4%
O=C(NCc1ccco1)c1cccc(-c2ccc3nccn3c2)c1	i	11%	?	2%	i	?
O=C(c1ccncc1)N1CCC2(CC1)CCN(c1ccccn1)CC2	nt	nt	?	nt	nt	-21%
COc1ccc(Nc2nnc(SC(C(=O)Nc3ccc(OC)c(Cl)c3)c3ccccc3)s2)cc1 (stereo not given)	i	-9%	13µM*	-21%	i	23µM*
c1ccc(-c2csc3ncnc(N4CCN(Cc5ccc6c(c5)OCO6)CC4)c23)cc1	?	8%	7.3µM*	1%	?	16µM*
